Results reported in PubChem BioAssay (Tox21).
Inconclusive results are not listed. Active and inactive are the calls of the source. Calls follow the shape of the full dose curve.

experiment: qHTS assay to identify small molecule agonists or antagonists of the thyroid stimulating hormone receptor (TSHR) signaling pathway - wild type cell line counter screen (AID 1259384); settings: HEK293 wild type, cAMP HTRF counter-screen, stronger effect = higher value; series mostly up to 92.4 µM; cAMP activity change: at the top concentration
Source text: U.S. Tox21 Program National Center for Advancing Translational Sciences [NCATS] NIH Chemical Genomics Center [NCGC] U.S. Environmental Protection Agency [EPA] National Institutes of Environmental Health Sciences [NIEHS] National Toxicology Program [NTP] U.S. Food and Drug Administration [FDA] Tox21 Assay Overview: TSHR is the receptor for thyrotropin (thyroid stimulating hormone or TSH), a member of the glycoprotein hormone family. TSH is released by the anterior pituitary gland and is the main regulator of thyroid gland growth and development. Upon binding circulating thyrotropin, a G-protein signal cascade activates adenylyl cyclase and […] cAMP concentration is increased. cAMP is a key second messenger involved extensively in cellular signal transduction pathways associated with the majority of G-protein coupled receptors (GPCRs). The activation of these GPCRs by neurotransmitters, lipids, nucleotides, peptides and hormones results in the activation or the inhibition of plasma membrane-bound adenylate cyclase through heterotrimeric G-proteins. A cell-based TSHR-Hek293 assay can be used to identify TSHR agonists. To eliminate the false positive compounds identified from screening a cell-based TSHR-Hek293 cell line, cAMP assay in a wild type Hek293 cells was used as a counter screening.
Tox21 Assay Protocol Summary: Hek293 cells (wild type) were dispensed at 800 cells/4 uL/well in 1536-well white plates using a Multidrop dispenser. After the assay plates were incubated at a 37 C/5% CO2 incubator for 18 hrs, 23 nL of compounds dissolved in DMSO, positive controls or DMSO only was transferred to the assay plate by a pin tool, followed by 1 ul medium containing Ro20-1724. After 30 min of incubation at room temperature, 2.5 ul/well of cAMP-d2 and 2.5 ul/well of anti-cAMP-cryptate were added respectively into the assay plates using a Flying Reagent Dispenser. The plates were incubated at room temperature for 1 hr. The fluorescence intensity in the plates was measured using an Envision plate reader. Each test compound was measured at 15 concentrations and in triplicates.
% is scaled to controls: 0 for no effect and ±100 for the full control effect.

Q: With `O=C(CN1CCN(Cc2ccc3c(c2)OCO3)CC1)N1c2ccccc2Sc2ccccc21` as the molecule, how does the “cAMP activity change” value read?
A: -5.15% [at 42.5 µM] (inactive)

Q: Which “cAMP activity change” value does the source give for `CCC(O)C(C)(C)C` (stereo not given) here?
A: 4.57% (inactive)

Q: Which “cAMP activity change” value does the source give for `CCN(CCO)c1cccc(C)c1` here?
A: -4.08% (inactive)

Q: Which “cAMP activity change” value does the source give for `OC[C@@H](O)[C@H](O)[C@@H](O)[C@@H](O)CO` here?
A: 1.82% (inactive)

Q: With `C=C(C)C(=O)OC1CC(C)CC(C)(C)C1` (stereo not given) as the molecule, how does the “cAMP activity change” value read?
A: 1.17% (inactive)

Q: Which “cAMP activity change” value does the source give for `C=CCOc1c(Br)cc(Br)cc1Br` here?
A: -1.38% (inactive)

Q: For `O=c1cc(O)c(Cl)c[nH]1`, which “cAMP activity change” value is on record?
A: 1.29% [at 42.5 µM] (inactive)

Q: Which “cAMP activity change” value does the source give for `CC(=O)c1ccc(OCC(=O)N2CCCCC2)cc1` here?
A: 4.48% [at 42.5 µM] (inactive)

Q: For `CC(=O)OC(C)(C)Cc1ccccc1`, which “cAMP activity change” value is on record?
A: -0.925% (inactive)

Q: With `CC(C)CCO` as the molecule, how does the “cAMP activity change” value read?
A: 3.16% (inactive)

Q: With `CC1=CC[C@H](CC=O)C1(C)C` as the molecule, how does the “cAMP activity change” value read?
A: 0.495% (inactive)

Q: For `C=CCOC(=O)c1ccc(C(=O)OCC=C)c(C(=O)OCC=C)c1`, which “cAMP activity change” value is on record?
A: -6.5% (inactive)

Q: For `Cc1nc(C)nc(N2C[C@@H](C)N(c3ccnc([C@@H](C)O)n3)[C@@H](C)C2)n1`, which “cAMP activity change” value is on record?
A: -2.9% [at 42.5 µM] (inactive)

Q: With `CCCCC/C=C/CC(=O)OC` as the molecule, how does the “cAMP activity change” value read?
A: -0.0274% (inactive)

Q: For `COC(OC)C(C)c1ccccc1` (stereo not given), which “cAMP activity change” value is on record?
A: -0.0078% (inactive)

Q: With `COc1ccc(OC)c(NC(=O)CC(C)=O)c1` as the molecule, how does the “cAMP activity change” value read?
A: 3.56% (inactive)

Q: Which “cAMP activity change” value does the source give for `CC(=O)/C=C/c1ccco1` here?
A: 5.36% (inactive)

Q: Which “cAMP activity change” value does the source give for `C1=CCC(c2ccccc2)CC1` (stereo not given) here?
A: 6.2% (inactive)

Q: With `NC(=O)C1(N2CCCCC2)CCN(CCCC(=O)c2ccc(F)cc2)CC1` as the molecule, how does the “cAMP activity change” value read?
A: -5.64% [at 42.5 µM] (inactive)

Q: With `BrC/C=C/CBr` as the molecule, how does the cAMP activity change read?
A: -5.59% [at 18.9 µM] (inactive)

Q: For `O=c1[nH]c(=O)c2[nH]c(=O)[nH]c2[nH]1`, which cAMP activity change is on record?
A: -3.72% [at 8.39 µM] (inactive)

Q: Which “cAMP activity change” value does the source give for `SCCSCCS` here?
A: -0.448% (inactive)

Q: Which “cAMP activity change” value does the source give for `NC(Cc1c[nH]c2ccccc12)C(=O)O` (stereo not given) here?
A: 3.31% [at 42.5 µM] (inactive)

Q: With `Cc1cccc(C(=O)O)c1[N+](=O)[O-]` as the molecule, how does the “cAMP activity change” value read?
A: -1.42% (inactive)

Q: Which “cAMP activity change” value does the source give for `CC(C)c1ccccc1O` here?
A: -3.39% (inactive)

Q: For `O=C(O)c1c(Cl)ccc(Cl)c1Cl`, which “cAMP activity change” value is on record?
A: -0.804% (inactive)

Q: For `CNC(=O)NC`, which “cAMP activity change” value is on record?
A: -1.8% (inactive)

Q: For `O=C(Oc1ccccc1C(=O)O)c1ccccc1O`, which “cAMP activity change” value is on record?
A: 3.74% [at 42.5 µM] (inactive)

Q: Which “cAMP activity change” value does the source give for `CCc1nccnc1C` here?
A: 0.314% (inactive)

Q: For `NS(=O)(=O)c1ccc(Cl)c(S(N)(=O)=O)c1`, which “cAMP activity change” value is on record?
A: -1.67% [at 42.5 µM] (inactive)

Q: With `C/C=C(\C)C(=O)OCC/C=C\CC` as the molecule, how does the “cAMP activity change” value read?
A: -0.4% (inactive)

Q: Which “cAMP activity change” value does the source give for `NCCc1ccn[nH]1` here?
A: -4.08% [at 42.5 µM] (inactive)

Q: Which “cAMP activity change” value does the source give for `Cc1cc(C)cc([N+](=O)[O-])c1` here?
A: -3.72% (inactive)

Q: With `C=CCOc1cc(Cl)ccc1C(=O)NCCN(CC)CC` as the molecule, how does the “cAMP activity change” value read?
A: 4.36% [at 42.5 µM] (inactive)

Q: For `Cc1ccccc1N1CCN(CCc2nnc3n2CCCC3)CC1`, which “cAMP activity change” value is on record?
A: -3.02% [at 42.5 µM] (inactive)

Q: For `C=CCOCC(CO)(COCC=C)COCC=C`, which “cAMP activity change” value is on record?
A: -1.49% [at 42.5 µM] (inactive)

Q: With `CCOC(=O)C(=O)c1csc(NC=O)n1` as the molecule, how does the “cAMP activity change” value read?
A: -1.58% [at 42.5 µM] (inactive)

Q: Which “cAMP activity change” value does the source give for `O=C(COCCOCCOCC(=O)Nc1c(I)cc(I)c(C(=O)O)c1I)Nc1c(I)cc(I)c(C(=O)O)c1I` here?
A: -0.807% [at 42.5 µM] (inactive)

Q: For `Cc1nc2n(c(=O)c1CCN1CCC(C(=O)c3ccc(F)cc3)CC1)CCS2`, which “cAMP activity change” value is on record?
A: 1.46% [at 42.5 µM] (inactive)

Q: For `C[C@H](CCC(=O)NCC(=O)O)[C@H]1CC[C@H]2[C@@H]3[C@H](O)C[C@@H]4C[C@H](O)CC[C@]4(C)[C@H]3C[C@H](O)[C@]12C`, which “cAMP activity change” value is on record?
A: -0.105% (inactive)
